# Among all 5,900 compounds or so, about 140 (2.4%) were called active. Cut-off read from the data, not from the text of the source: active = binding response below about 16% or above about 210%; inactive = in between. Only a selection was taken, and actives are over-represented in it overall.
# Biological target: Mitogen-activated protein kinase kinase kinase 2 (Homo sapiens) (UniProt Q9Y2U5)
# Assay: modulators of MEK5 binding to wildtype MEKK2, confirmation, biochemical, single concentration, multiplex bead flow cytometry (AID 1892)
# Settings: Alexa488-MEK5 binding to MEKK2 WT, at 10 µM, actives lie on both sides
row,SMILES,binding response (% of control)
1,COc1ccc(C(=O)NCC(=O)N/N=C/c2ccc([N+](=O)[O-])o2)cc1OC,92% (inactive)
2,COc1cc(/C=C2\SC(=S)N(Nc3ncc(C(F)(F)F)cc3Cl)C2=O)cc(OC)c1OC,74% (inactive)
3,Cc1noc(C)c1S(=O)(=O)N(C)Cc1ccccc1,105% (inactive)
4,Cc1[nH]c2ccc(S(N)(=O)=O)cc2c1C,97% (inactive)
5,Cc1cccc(/C=N/NC(=O)CNc2cccc3ccccc23)n1,103% (inactive)
6,CN(C)CCCN(C(=O)COc1ccccc1)c1nc2c(Cl)cccc2s1,133% (inactive)
7,COc1cccc(CNCCc2c[nH]c3ccccc23)c1OCc1ccccc1F,131% (inactive)
8,FC(F)(F)c1nc(-c2ccccc2)ncc1-c1nnnn1-c1ccccc1,96% (inactive)
9,FC(F)(F)c1cccc(N/N=C/c2ccccc2)c1,151% (inactive)
10,COc1ccccc1NC(=S)N1CCN(c2ccc(F)cc2)CC1,100% (inactive)
11,C#CCOCCOCCOCCNc1nc(N2CCN(C(=O)C([C@@H](C)CC)n3cc(C(N)COC(=O)C(F)(F)F)nn3)CC2)nc(N2CCN(C(=O)[C@H](CCCCN)n3cc(C(N)CC(C)C)nn3)CC2)n1 (some centres undefined),191% (inactive)
12,Cc1cc(C)nc(-n2ncc3c2CC(c2ccc(C(C)C)cc2)CC3=O)n1 (centres undefined),102% (inactive)
13,C/C=C/c1ccc(OCCCCN2CCC(C)CC2)c(OC)c1,109% (inactive)
14,COc1cccc(OC)c1C(=O)Nc1ccc(Cc2ccncc2)cc1,100% (inactive)
15,CCOC(=O)/C(C#N)=C/c1ccc(OCC(=O)Nc2ccccc2)c(OC)c1,103% (inactive)
16,COc1ccc(N2CCN(Cc3nnc(-c4ccccc4)o3)CC2)cc1,94% (inactive)
17,COc1cc(NC(=S)NCc2ccco2)c(OC)cc1Cl,108% (inactive)
18,CCN(CC)C(=O)CC(c1ccc2c(c1)OCO2)c1c(OC)cc(OC)c2c(-c3ccccc3)cc(=O)oc12 (centres undefined),99% (inactive)
19,COc1ccccc1OCCNCC(O)COc1cccc2[nH]c3ccccc3c12 (centres undefined),159% (inactive)
20,c1ccc(Nc2nc(N3CCOCC3)c3ccccc3n2)cc1,124% (inactive)

row,SMILES,binding response (% of control)
1,CN(Cc1ccccc1)CC(O)COc1ccc(CNCc2cc3ccccc3s2)cc1 (centres undefined),129% (inactive)
2,O=c1[nH]c(=S)[nH]c2[nH]c(=S)[nH]c12,101% (inactive)
3,CC(C)CC(=O)NC(=S)NCc1ccccc1,98% (inactive)
4,O=C(CSc1ccc(-c2ccc(F)cc2)nn1)Nc1ccc2c(c1)OCCO2,105% (inactive)
5,C/C(=N\NC(=O)CNC(=O)C(c1ccccc1)c1ccccc1)c1ccc(C)cc1,106% (inactive)
6,COc1cccc(/C(C)=N/Nc2ncc(Cl)cc2Cl)c1,100% (inactive)
7,N/C(=N\OS(=O)(=O)c1cccc([N+](=O)[O-])c1)c1ccncc1,103% (inactive)
8,O=C(OCC1O[C@@H](OC(=O)c2cc(O)c(O)c(O)c2)[C@@H](OC(=O)c2cc(O)c(O)c(O)c2)[C@@H](OC(=O)c2cc(O)c(O)c(O)c2)[C@@H]1OC(=O)c1cc(O)c(O)c(O)c1)c1cc(O)c(O)c(O)c1 (some centres undefined),-1% [inhibitor] (active)
9,O=C(c1cnn(-c2ccc(Cl)cc2)c1)c1ccccc1O,112% (inactive)
10,O=C(O)/C=C\C(=O)Nc1ccc(OCc2ccccc2)cc1,102% (inactive)
11,O=C(CC1SCCNC1=O)Nc1ccc(Cl)c(Cl)c1 (centres undefined),104% (inactive)
12,COc1ccc(C2CC(c3cccs3)=NN2c2nc(C)c(C(C)=O)s2)cc1OC (centres undefined),82% (inactive)
13,CC(C)CC(=O)N1CCN(Cc2ccccc2Br)CC1,105% (inactive)
14,Cc1ccc2c(C)c(C(=O)N3CCN(c4ccncc4)CC3)oc2c1C,161% (inactive)
15,O=C(O)CCCC(=O)Nc1ccc(Oc2cccc(C(F)(F)F)c2)nc1,106% (inactive)
16,COc1ccccc1CC(=O)Nc1ccc([N+](=O)[O-])cc1OC,100% (inactive)
17,COc1ccc(S(=O)(=O)N2CN(CCc3ccc(OC)c(OC)c3)c3nc4ccccc4nc32)cc1,96% (inactive)
18,O=C(NCc1ccccc1Cl)NC(=O)c1csc([N+](=O)[O-])c1,104% (inactive)
19,CCOC(=O)Cc1csc(NC(=O)CSc2nc(C)cc(=O)[nH]2)n1,92% (inactive)
20,O=C(NCC1CCCCC1)c1cc(S(=O)(=O)N2CCCCC2)ccc1N1CCOCC1,87% (inactive)

row,SMILES,binding response (% of control)
1,CCOC(=O)c1sc2nc(C)nc(SCC(N)=O)c2c1C,102% (inactive)
2,COc1ccccc1N1CCN(CCCCOc2ccc(F)cc2)CC1,109% (inactive)
3,COC(=O)c1cc(NC(=O)c2cc(C(C)(C)C)nn2Cc2cccc(C)c2)ccc1N1CCOCC1,102% (inactive)
4,Cc1cn(COC/C=C/c2ccccc2)c(=O)[nH]c1=O,103% (inactive)
5,O=C(Cc1cccs1)N/N=C/c1ccc(OCc2ccccc2)cc1,101% (inactive)
6,O=C1NCC(=O)N(Cc2ccccc2)/C1=C/c1ccccc1,75% (inactive)
7,O=C(NC1CCN(Cc2ccccc2)CC1)c1cc(Br)c(Br)[nH]1,128% (inactive)
8,Clc1ccc(-c2nnc(SCc3nc4ccccc4s3)o2)cc1,98% (inactive)
9,O=C(NCCC1=CCCCC1)c1ccc(Cl)c([N+](=O)[O-])c1,105% (inactive)
10,COc1cccc(NC(=S)NCCCN2CCOCC2)c1,109% (inactive)
11,CCn1cc(CN2CCC(C(=O)Nc3cccc(-c4cccc(Cl)c4)c3)CC2)cn1,182% (inactive)
12,CC(C)(C)NC(=O)c1cccc(NC(=O)Cc2ccc(Br)cc2)c1,100% (inactive)
13,N=C(N)SCc1cccc2ccccc12,105% (inactive)
14,COc1ccc(CCn2c(NN=C3CCCC3)nc3c2c(=O)[nH]c(=O)n3C)cc1,102% (inactive)
15,O=C(O)/C(=C/c1cccnc1)NC(=O)c1ccccc1,103% (inactive)
16,Cn1c(=NC(=O)CSCC(=O)N2CCCCC2)sc2ccccc21,103% (inactive)
17,C=CCN(CC=C)S(=O)(=O)c1ccc(C(=O)Nc2sc3c(c2C(N)=O)CCCCC3)cc1,99% (inactive)
18,CSCC[C@H](NC(=O)CCCn1nnc2ccccc2c1=O)C(=O)O,105% (inactive)
19,CCN1CCN(c2ccc(S(=O)(=O)N3CCCCC3)cc2NC(=O)Cc2c(Cl)cccc2Cl)CC1,125% (inactive)
